Data published in PubChem BioAssay AID1159580 (chemical genetic matrix, 2015).
Where “and” joins values, the source holds several entries; their conditions need not be identical. Equal entries are not always repeated. About 2,000 (36%) of roughly 5,500 compounds were called active. Roughly 18% stayed inconclusive and do not appear here. Rule as the data show it: active = normalized growth mostly below about 0.91 (no sharp cut-off); inconclusive = no clear call, values can overlap the other calls; inactive = mostly above about 0.92. This is one part of the list.

Test: chemical genetic growth profiling, strain panel (AID 1159580);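 also: tested at 20 µM; growth read once vehicle control cultures reached saturation at 30 °C; 1 = growth at the plate median or of vehicle wells; lower values mean less growth of the strain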
Details: S. cerevisiae deletion strains, growth OD

Measured: normalized growth

COC1=CC(=O)C[C@@H](C)[C@]12Oc1c(Cl)c(OC)cc(OC)c1C2=O
inactive: locus YAL013W, strain DEP1, hits give low values 1.02 | locus YAL021C, strain ccr4, hits give low values 1.01 | locus YAL026C, strain drs2, hits give low values 0.989 | locus YAL030W, strain snc1, hits give low values 0.988 | locus YBL061C, strain skt5, hits give low values 0.972 | locus YBR009C, strain hhf1, hits give low values 0.937 | locus YBR021W, strain FUR4, hits give low values 1 | locus YBR023C, strain chs3, hits give low values 0.978 | locus YBR171W, strain sec66, hits give low values 0.961 | locus YBR229C, strain ROT2, hits give low values 0.954 | locus YBR231C, strain swc5, hits give low values 1 | locus YBR279W, strain paf1, hits give low values 0.987 | locus YCL011C, strain gbp2, hits give low values 0.963 | locus YCL016C, strain dcc1, hits give low values 0.958 | locus YCL029C, strain bik1, hits give low values 0.987 | locus YCL061C, strain MRC1, hits give low values 1 | locus YCL069W, strain vba3, hits give low values 0.979 | locus YCR088W, strain abp1, hits give low values 0.979 | locus YDL005C, strain med2, hits give low values 0.996 | locus YDL035C, strain GPR1, hits give low values 0.95 | locus YDL040C, strain nat1, hits give low values 0.995 | locus YDL074C, strain BRE1, hits give low values 1.02 | locus YDL101C, strain DUN1, hits give low values 1 | locus YDL134C, strain PPH21, hits give low values 0.97 | locus YDL185W, strain tfp1, hits give low values 0.972 | locus YDL192W, strain arf1, hits give low values 0.988 | locus YDR001C, strain nth1, hits give low values 0.982 | locus YDR069C, strain doa4, hits give low values 0.991 | locus YDR101C, strain arx1, hits give low values 0.992 | locus YDR137W, strain rgp1, hits give low values 0.954 | locus YDR150W, strain NUM1, hits give low values 0.996 | locus YDR159W, strain sac3, hits give low values 1.02 | locus YDR162C, strain NBP2, hits give low values 0.932 | locus YDR195W, strain ref2 1.03 | locus YDR297W, strain sur2, hits give low values 1 | locus YDR318W, strain mcm21, hits give low values 0.988 | locus YDR334W, strain swr1, hits give low values 0.993 | locus YDR335W, strain msn5, hits give low values 0.986 | locus YDR388W, hits give low values 1 | locus YDR392W, strain spt3, hits give low values 0.907 | locus YDR502C, strain sam2, hits give low values 0.999 | locus YEL003W, strain gim4, hits give low values 0.986 | locus YEL037C, strain rad23, hits give low values 0.984 | locus YEL061C, strain CIN8 (second series), hits give low values 0.977 | locus YEL061C, strain CIN8, hits give low values 0.996 | locus YER015W, strain faa2, hits give low values 0.971 | locus YER016W, strain bim1, hits give low values 0.971 | locus YER110C, hits give low values 0.989 | locus YER111C, strain swi4, hits give low values 0.979 | locus YER155C, strain BEM2 (second series), hits give low values 1.01 | locus YER155C, strain BEM2, hits give low values 1.01 | locus YER167W, strain BCK2, hits give low values 0.981 | locus YFR010W, strain ubp6, hits give low values 0.987 | locus YGL078C, strain dbp3, hits give low values 0.987 | locus YGL086W, strain mad1, hits give low values 0.994 | locus YGL167C, strain pmr1, hits give low values 0.97 | locus YGL173C, strain kem1, hits give low values 0.984 | locus YGL227W, strain vid30, hits give low values 0.978 | locus YGL240W, strain doc1, hits give low values 1.01 | locus YGL248W, strain PDE1, hits give low values 1.01 | locus YGL253W, strain hxk2, hits give low values 0.994 | locus YGR078C, strain PAC10, hits give low values 1.01 | locus YGR135W, strain pre9, hits give low values 1.01 | locus YGR229C, strain SMI1, hits give low values 0.978 | locus YGR252W, strain gcn5, hits give low values 0.992 | locus YHR013C, strain ard1, hits give low values 0.975 | locus YHR027C, strain rpn1, hits give low values 0.975 | locus YHR030C, strain SLT2, hits give low values 0.988 and 1.01 | locus YHR079C, strain IRE1 (second series), hits give low values 0.995 | locus YHR079C, strain IRE1, hits give low values 1.01 | locus YHR094C, strain hxt1, hits give low values 0.988 | locus YHR129C, strain ARP1, hits give low values 0.996 | locus YHR142W, strain chs7, hits give low values 0.934 | locus YHR200W, strain rpn10, hits give low values 0.983 | locus YIL066C, strain RNR3, hits give low values 0.937 | locus YIL073C, strain SPO22, hits give low values 0.997 | locus YIL125W, strain kgd1, hits give low values 0.986 | locus YIR030C, strain dcg1, hits give low values 1.01 | locus YJL092W, strain hpr5, hits give low values 0.987 | locus YJL095W, strain BCK1 (second series), hits give low values 0.977 | locus YJL095W, strain BCK1, hits give low values 1.06 and 1.01 | locus YJL115W, strain asf1, hits give low values 0.981 | locus YJL129C, strain trk1, hits give low values 0.964 | locus YJL134W, strain LCB3, hits give low values 0.987 | locus YJL154C, strain vps35, hits give low values 0.983 | locus YJL164C, strain tpk1, hits give low values 0.964 | locus YJL166W, strain qcr8, hits give low values 1 | locus YJL168C, strain set2, hits give low values 0.989 | locus YJL187C, strain SWE1 (second series), hits give low values 1.03 | locus YJL187C, strain SWE1, hits give low values 0.983 | locus YJR043C, strain POL32, hits give low values 0.964 | locus YJR066W, strain TOR1, hits give low values 0.969
